From PubChem BioAssay (NCATS)
Inconclusive results are not listed. Active and inactive are the calls of the source. Unless noted, calls follow the shape of the dose curve; as a rule, active = well fitted curve in either direction with a large enough effect (not every such curve was filed as active); inconclusive = small, poorly fitted or top-dose-only effect, or another doubt; inactive = flat fitted curve, though single readings scatter.

Experiments:
[1] = target: Lysosomal acid glucosylceramidase (Homo sapiens) (UniProt P04062); experiment: Glucocerebrosidase-p2 (AID 348; in the data active = potency below about 10 µM; also: potency is read from the fitted curve at half-maximal effect); conditions: purified GBA, blue fluorogenic substrate, 40 min
How it was run: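 Normal human glucocerebrosidase (0.2 nM) with blue fluorogenic substrate (80 uM final) in citrate/phosphate pH 5.9 with 10mM sodium taurocholate, 0.01% tween-20; 40 min RT, NaOH/glycine stop; fluorescence Ex 365/Em 440; AC50 from a titration from 0.6 nM upwards.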

[2] = AP1 Signaling Pathway (AID 357); conditions: ME-180 AP-1-bla reporter, EGF-induced, beta-lactamase ratio, 5 h; at 7.69 µM (top of the series) unless noted; also: % is scaled to controls: 0 for no effect and ±100 for the full control effect
How it was run: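 In this screen, ME-180 cells in Opti-MEM with 0.5% dialyzed FBS received EC50 EGF and compound titrations for 5 h. AP-1 reporter beta-lactamase was detected via CCF4 ratio, giving AC50 for positive and negative modulators.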

[3] = NFAT Signaling Pathway (AID 444); conditions: Jurkat NFAT-bla M1, carbachol, beta-lactamase ratio, 5 h; at 7.69 µM (top of the series) unless noted;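 also: carbachol stimulus at about its EC50 of 1 µM final; % is scaled to controls: 0 for no effect and ±100 for the full control effect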
How it was run: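 Jurkat cells with NFAT-driven β-lactamase reporter and co-expressed M1 receptor, stimulated with carbachol (final 1 uM, ~EC50), compound titration, 5 h at 37 °C. CCF4 loaded 1 h at RT; 460/530 nm ratio gave %activity and AC50.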

[4] = Stat Signaling Pathway (AID 446); conditions: ME-180 (cervical carcinoma) SIE beta-lactamase reporter, IL-6 stimulated, 5 h; at 7.69 µM (top of the series) unless noted;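 also: ME-180 cervical cancer cells given 40 pM IL-6 alongside compound; SIE-controlled beta-lactamase reporter measured as 460/530 nm FRET emission ratio; % is scaled to controls: 0 for no effect and ±100 for the full control effect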
How it was run: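 FRET read-out (405 nm excitation, 460/530 nm emission) of a beta-lactamase reporter under a STAT-inducible element in ME-180 cervical carcinoma cells. Cells with compound receive 40 pM IL-6 for 5 h. Values are normalised to AC90 stimulation and AC90 JAK-inhibitor controls.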

[5] = target: Glucocorticoid receptor (Homo sapiens) (UniProt P04150); experiment: GR-GFP Redistribution (AID 450;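 active = compounds whose dose series gives a full or clear partial fitted curve of increased nuclear translocation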; also: potency is read from the fitted curve at half-maximal effect); conditions: U2OS GR-GFP nuclear translocation, laser cytometry, 2 h
[6] = target: Glucocorticoid receptor (Homo sapiens) (UniProt P04150); experiment: GR-EFC Redistribution (AID 451; calls by dose curve; also: potency is read from the fitted curve at half-maximal effect); conditions: CHO-K1 GR-EFC translocation, beta-gal luminescence, 2 h
How it was run: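 CHO-K1 cells expressing nuclear EA and GR-ED fragments of b-gal; compounds titrated up to 46 uM final, 2 h at 37 C. GR nuclear translocation read as complemented b-gal luminescence after 1 h RT detection.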

[7] = target: Mitogen-activated protein kinase 10 (Mus musculus) (UniProt Q61831); experiment: JNK3 AlphaScreen Assay (AID 530); conditions: JNK3 lysate, c-Jun phosphorylation; series mostly up to 11.4 µM;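 also: kinase came from lysate of stimulated human HepG2 cells; signal reports phosphorylation of biotinylated GST-cJun 1-79 at Ser73 with 10 µM ATP; % is scaled to controls: 0 for no effect and ±100 for the full control effect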
How it was run: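 HepG2 lysate (IL-1b/TNFa pre-activated) + biotin-GST-cJun 1-79 + anti-pSer73 cJun; cpd titration, 15 min RT; ATP 10 uM start; Tris pH 7.6, MgCl2, DTT, vanadate; beads in EDTA buffer; AlphaScreen.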

[8] = target: 3',5'-cyclic-AMP phosphodiesterase 4B (Homo sapiens) (UniProt Q07343); experiment: qHTS Assay for Inhibitors of PDE-IV (AID 607; active = well fitted activation curve with a large enough effect in the main read-out, with a control signal flat, not every such curve was filed as active; also: % of control where 0% means no effect); conditions: HEK293 ACTOne CNG channel cells, membrane potential fluorescence; series mostly up to 22.9 µM
How it was run: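 Cell-based read-out of cAMP via a modified cyclic nucleotide-gated channel and membrane potential dye (535/590 nm) in HEK293 cells expressing PDE4 endogenously. Compounds tested up to 22.9 uM final; 100 uM RO 20-1724 reference.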

Glucocorticoid receptor (Homo sapiens), sequence (P04150 whole entry, looked up, the tested form may be a part): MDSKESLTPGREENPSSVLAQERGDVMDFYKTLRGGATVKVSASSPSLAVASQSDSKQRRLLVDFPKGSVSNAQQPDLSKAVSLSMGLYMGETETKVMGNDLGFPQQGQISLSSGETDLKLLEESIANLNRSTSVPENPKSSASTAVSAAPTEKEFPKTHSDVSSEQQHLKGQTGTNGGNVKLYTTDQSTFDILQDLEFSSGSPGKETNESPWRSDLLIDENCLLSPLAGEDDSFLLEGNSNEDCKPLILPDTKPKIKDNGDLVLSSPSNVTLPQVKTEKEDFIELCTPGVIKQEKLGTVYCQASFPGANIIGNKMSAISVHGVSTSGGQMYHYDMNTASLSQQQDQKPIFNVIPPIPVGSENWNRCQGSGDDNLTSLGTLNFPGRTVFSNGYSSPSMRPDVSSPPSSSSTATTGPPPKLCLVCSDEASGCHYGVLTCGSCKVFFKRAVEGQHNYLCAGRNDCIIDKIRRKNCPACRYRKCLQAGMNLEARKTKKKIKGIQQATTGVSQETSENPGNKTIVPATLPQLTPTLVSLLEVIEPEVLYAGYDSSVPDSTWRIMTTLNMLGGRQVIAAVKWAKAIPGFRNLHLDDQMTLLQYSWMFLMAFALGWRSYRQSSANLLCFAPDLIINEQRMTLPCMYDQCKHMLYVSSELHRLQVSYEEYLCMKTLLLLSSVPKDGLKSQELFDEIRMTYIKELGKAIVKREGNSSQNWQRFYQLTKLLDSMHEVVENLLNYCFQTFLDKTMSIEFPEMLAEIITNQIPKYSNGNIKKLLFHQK
3',5'-cyclic-AMP phosphodiesterase 4B (Homo sapiens), sequence (Q07343 whole entry, looked up): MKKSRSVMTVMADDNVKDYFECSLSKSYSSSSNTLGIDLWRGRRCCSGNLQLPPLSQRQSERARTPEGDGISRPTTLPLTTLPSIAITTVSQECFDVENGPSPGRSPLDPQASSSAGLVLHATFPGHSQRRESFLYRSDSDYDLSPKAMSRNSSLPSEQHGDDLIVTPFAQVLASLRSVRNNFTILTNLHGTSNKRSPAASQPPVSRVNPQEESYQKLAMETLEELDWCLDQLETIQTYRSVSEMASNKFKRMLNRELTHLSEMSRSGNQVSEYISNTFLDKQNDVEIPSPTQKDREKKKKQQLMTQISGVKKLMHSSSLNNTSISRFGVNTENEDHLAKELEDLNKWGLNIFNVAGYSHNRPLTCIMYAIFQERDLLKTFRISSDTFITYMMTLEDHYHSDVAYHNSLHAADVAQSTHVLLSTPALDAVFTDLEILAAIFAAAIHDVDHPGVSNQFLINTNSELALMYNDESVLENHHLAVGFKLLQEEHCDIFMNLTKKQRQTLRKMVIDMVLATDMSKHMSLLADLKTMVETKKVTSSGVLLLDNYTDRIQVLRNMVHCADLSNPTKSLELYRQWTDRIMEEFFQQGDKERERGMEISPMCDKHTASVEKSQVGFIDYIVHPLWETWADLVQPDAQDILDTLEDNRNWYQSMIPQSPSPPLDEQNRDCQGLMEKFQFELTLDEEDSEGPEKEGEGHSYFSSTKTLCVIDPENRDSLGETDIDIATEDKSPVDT
Lysosomal acid glucosylceramidase (Homo sapiens), sequence (P04062 whole entry, looked up): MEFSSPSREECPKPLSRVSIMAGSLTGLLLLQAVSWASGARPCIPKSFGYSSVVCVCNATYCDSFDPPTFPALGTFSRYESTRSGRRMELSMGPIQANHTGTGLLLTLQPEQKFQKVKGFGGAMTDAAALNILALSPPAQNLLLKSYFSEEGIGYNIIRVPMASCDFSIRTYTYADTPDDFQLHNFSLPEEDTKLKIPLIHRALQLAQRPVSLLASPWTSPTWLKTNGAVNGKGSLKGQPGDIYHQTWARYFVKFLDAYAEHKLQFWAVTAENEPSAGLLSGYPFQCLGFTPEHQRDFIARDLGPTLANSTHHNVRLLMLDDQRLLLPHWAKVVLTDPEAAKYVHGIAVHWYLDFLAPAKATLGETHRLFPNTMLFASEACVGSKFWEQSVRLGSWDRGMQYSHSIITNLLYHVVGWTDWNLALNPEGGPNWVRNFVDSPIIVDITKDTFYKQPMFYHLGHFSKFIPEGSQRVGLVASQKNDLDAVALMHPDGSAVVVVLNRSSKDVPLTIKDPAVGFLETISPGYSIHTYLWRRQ

[Cu].[NH-][C@H](CC(=O)O)C(=O)O.[NH-][C@H](CC(=O)O)C(=O)O
inactive: Potency [1] > 11.4 µM | activity change, negative = inhibition [2] 5.72% | activity change, negative = inhibition [3] 8.79% | activity, negative = inhibition [4] 13.3% | Potency [5] > 46 µM | Potency [6] > 9.22 µM | Potency [7] | Potency [8]

CC(=O)[C@H]1CC[C@@H]2[C@]1(C)CC=C1[C@]23C=C[C@]2(C[C@H](O)CC[C@@]12C)[C@H](C(=O)O)[C@@H]3C(=O)O
inactive: Potency [1] > 11.4 µM | activity change, negative = inhibition [2] -6.74% | activity change, negative = inhibition [3] 13% | activity, negative = inhibition [4] 3.06% | Potency [5] > 46 µM | Potency [6] > 9.22 µM | Potency [7] | Potency [8]

c1ccc(CCNCc2ccco2)nc1
inactive: Potency [1] > 11.4 µM | activity change, negative = inhibition [2] 3.76% | activity change, negative = inhibition [3] -2.01% | activity, negative = inhibition [4] 1.92% | Potency [5] > 46 µM | Potency [6] > 9.22 µM | Potency [7] | Potency [8]

N[C@@]1(C(=O)O)CCC[C@@H]1C(=O)O
inactive: Potency [1] > 11.4 µM | activity change, negative = inhibition [2] 6.92% | activity change, negative = inhibition [3] 10.2% | activity, negative = inhibition [4] 9.09% | Potency [5] > 46 µM | Potency [6] > 9.22 µM | Potency [7] | Potency [8]

O=C1c2ccccc2C(=O)N1c1ccc(Cc2ccc(N3C(=O)c4ccccc4C3=O)cc2)cc1
inactive: Potency [1] > 11.4 µM | activity change, negative = inhibition [2] -0.978% | activity change, negative = inhibition [3] 8.54% | activity, negative = inhibition [4] -2.37% | Potency [5] > 46 µM | Potency [6] > 9.22 µM | Potency [7] | Potency [8]

CC1(C)[C@@H](CC(=O)O)CCC[C@@H]1CC(=O)O
inactive: Potency [1] > 11.4 µM | activity change, negative = inhibition [2] 2.47% | activity change, negative = inhibition [3] 5.58% | activity, negative = inhibition [4] 1.3% | Potency [5] > 46 µM | Potency [6] > 9.22 µM | Potency [7] | Potency [8]

CCOC(=O)Nc1nc(-c2ccccc2)c(C)s1
inactive: Potency [1] > 11.4 µM | activity change, negative = inhibition [2] -8.11% | activity change, negative = inhibition [3] -9.95% | activity, negative = inhibition [4] 1.24% | Potency [5] > 46 µM | Potency [6] > 9.22 µM | Potency [7] | Potency [8]

CN(C)Cc1cc(C(C)(C)C)cc(CN(C)C)c1O
inactive: Potency [1] > 11.4 µM | activity change, negative = inhibition [2] 12.4% | activity change, negative = inhibition [3] 3.21% | activity, negative = inhibition [4] -1.5% | Potency [5] > 46 µM | Potency [6] > 9.22 µM | Potency [7] | Potency [8]

COc1ccc(Oc2ncc3nc(-c4ccc(Cl)cc4)c(=O)n(CCC#N)c3n2)cc1
inactive: Potency [1] > 11.4 µM | activity change, negative = inhibition [2] -25.6% | activity change, negative = inhibition [3] 0.455% | activity, negative = inhibition [4] -7.87% | Potency [5] > 46 µM | Potency [6] > 46 µM | Potency [7] | Potency [8]

Cc1cc(Cl)ccc1OCC(=O)Oc1c(Cl)c(Cl)c(Cl)c(Cl)c1Cl
inactive: Potency [1] > 11.4 µM | activity change, negative = inhibition [2] 0.808% | activity change, negative = inhibition [3] -13.6% | activity, negative = inhibition [4] -0.45% | Potency [5] > 46 µM | Potency [6] > 9.22 µM | Potency [7] | Potency [8]

c1nnc(NCNc2nncs2)s1
inactive: Potency [1] > 11.4 µM | activity change, negative = inhibition [2] 12.8% | activity change, negative = inhibition [3] 7.13% | activity, negative = inhibition [4] -7.18% | Potency [5] > 46 µM | Potency [6] > 9.22 µM | Potency [7] | Potency [8]

C[N+]1(C)CCO[C@](O)(c2ccccc2)C1
inactive: Potency [1] > 11.4 µM | activity change, negative = inhibition [2] 7.17% | activity change, negative = inhibition [3] -3.28% | activity, negative = inhibition [4] 6.89% | Potency [5] > 46 µM | Potency [6] > 9.22 µM | Potency [7] | Potency [8]

Cc1nc2sc3c(c2c(=O)[nH]1)CCCC3
inactive: Potency [1] > 11.4 µM | activity change, negative = inhibition [2] 10.8% | activity change, negative = inhibition [3] -6.08% | activity, negative = inhibition [4] 6.96% | Potency [5] > 46 µM | Potency [6] > 9.22 µM | Potency [7] | Potency [8]

CS[C@@H](CC(=O)O)C(=O)O
inactive: Potency [1] > 11.4 µM | activity change, negative = inhibition [2] 2.29% | activity change, negative = inhibition [3] 3.57% | activity, negative = inhibition [4] 2.44% | Potency [5] > 46 µM | Potency [6] > 9.22 µM | Potency [7] | Potency [8]

O=C(O)/C=C\C=C/c1ccc2c(c1)OCO2
inactive: Potency [1] > 11.4 µM | activity change, negative = inhibition [2] 6.54% | activity change, negative = inhibition [3] 5.9% | activity, negative = inhibition [4] 1.24% | Potency [5] > 46 µM | Potency [6] > 9.22 µM | Potency [7] | Potency [8]

COc1ccc(Cc2ccc3[nH]c(=O)cc(C)c3c2)cc1S(=O)(=O)O
inactive: Potency [1] > 11.4 µM | activity change, negative = inhibition [2] 7.37% | activity change, negative = inhibition [3] 8.36% | activity, negative = inhibition [4] 5.41% | Potency [5] > 46 µM | Potency [6] > 9.22 µM | Potency [7] | Potency [8]
